Assay results taken from PubChem BioAssay.
For part of these data: Results with a measured potency or affinity are listed apart. The source made the active and inactive calls.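 The calls were made as follows, unless noted: active = compound raising the membrane signal above positive-control mean plus 3 SD in both repeats, and a primary screen hit; inactive = the rest.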

Columns and labels:
[1] = tested on: TRPC4 beta (transient receptor potential cation channel C4), mouse; assay: activators of mouse TRPC4 channel, confirmation, cell-based, Fluo4 calcium, HEK293 TRPC4beta/mu-opioid, duplicates, 10 µM (AID 2426;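 active = fluorescence ratio normalized to control raised more than 50% in primary screen plus both repeat runs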); conditions: Fluo4 calcium fluorescence, at 10 µM; hits give high values
[2] = tested on: transient receptor potential cation channel C4 beta (TRPC4), mouse; assay: activators of mouse TRPC4 channel, confirmation, cell-based, second round, Fluo4, HEK293 TRPC4beta/mu-opioid, 1 µM (AID 2461;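 active = primary screen active and over 50% activation in each of two duplicate runs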); conditions: Fluo4 calcium fluorescence, at 1 µM; hits give high values
[3] = tested on: TRPC4 (transient receptor potential cation channel C4 beta), mouse; assay: positive allosteric modulators of mouse TRPC4, confirmation, cell-based, second round, Fluo-4, HEK293 TRPC4beta/mu-opioid, 1 µM (AID 2554;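 active = primary screen hit whose fluorescence ratio, in both repeats, exceeds the weak agonist control mean by 3 SD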); conditions: DAMGO EC20, Fluo-4 calcium flux, at 1 µM; hits give high values
[4] = tested on: TRPC4 beta (transient receptor potential cation channel C4), mouse; assay: positive allosteric modulators of mouse TRPC4, confirmation, cell-based, Fluo-4, HEK293 TRPC4beta/mu-opioid (AID 2555;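 active = primary screen hit whose calcium fluorescence ratio, in both repeats, exceeds the weak agonist control mean by 3 SD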); conditions: DAMGO EC20, Fluo-4 calcium flux, at 10 µM; hits give high values
[5] = molecular target: Short transient receptor potential channel 4 (Mus musculus) (UniProt Q9QUQ5); assay: inhibitors of mouse TRPC4 channel, confirmation, cell-based, Fluo4, HEK293 TRPC4beta/mu-opioid (AID 2636;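 active = calcium signal cut by more than 3 SD below the full-agonist control yet still positive, in both repeats and the earlier primary screen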); conditions: DAMGO, Fluo4 calcium flux, at 10 µM; hits give high values
Chain of Short transient receptor potential channel 4 (Mus musculus) (Q9QUQ5 whole entry, looked up): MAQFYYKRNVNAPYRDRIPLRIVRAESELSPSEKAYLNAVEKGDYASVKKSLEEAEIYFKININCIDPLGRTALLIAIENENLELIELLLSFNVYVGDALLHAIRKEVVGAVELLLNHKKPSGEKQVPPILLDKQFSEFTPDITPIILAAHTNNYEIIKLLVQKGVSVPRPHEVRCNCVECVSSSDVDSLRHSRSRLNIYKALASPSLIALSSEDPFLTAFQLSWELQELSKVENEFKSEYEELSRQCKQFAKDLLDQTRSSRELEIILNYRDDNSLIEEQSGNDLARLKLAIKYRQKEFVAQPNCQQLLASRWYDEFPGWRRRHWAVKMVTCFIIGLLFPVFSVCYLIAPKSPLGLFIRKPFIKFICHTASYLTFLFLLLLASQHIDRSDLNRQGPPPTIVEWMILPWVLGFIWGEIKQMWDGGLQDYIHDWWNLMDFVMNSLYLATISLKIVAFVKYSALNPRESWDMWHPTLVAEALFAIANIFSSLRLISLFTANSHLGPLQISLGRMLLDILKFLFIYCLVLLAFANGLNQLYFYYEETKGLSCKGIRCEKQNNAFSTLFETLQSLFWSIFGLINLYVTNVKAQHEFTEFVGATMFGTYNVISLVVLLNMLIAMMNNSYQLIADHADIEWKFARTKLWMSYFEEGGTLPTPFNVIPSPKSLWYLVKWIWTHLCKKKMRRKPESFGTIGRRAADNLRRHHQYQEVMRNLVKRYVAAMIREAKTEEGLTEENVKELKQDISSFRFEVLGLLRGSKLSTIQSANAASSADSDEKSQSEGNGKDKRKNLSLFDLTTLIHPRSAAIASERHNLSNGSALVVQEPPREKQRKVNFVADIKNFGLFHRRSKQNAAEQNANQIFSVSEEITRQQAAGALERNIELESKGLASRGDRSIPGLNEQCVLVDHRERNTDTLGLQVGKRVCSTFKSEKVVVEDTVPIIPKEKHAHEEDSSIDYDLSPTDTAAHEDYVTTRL

[6] = molecular target: Short transient receptor potential channel 4 (Mus musculus) (UniProt Q9QUQ5); assay: inhibitors of mouse TRPC4 channel, confirmation, cell-based, second round, Fluo4, HEK293 TRPC4beta/mu-opioid, 1 µM (AID 2637;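 active = calcium signal ratio cut to more than 3 SD under the fully stimulated control mean yet still positive, in both repeats and the primary screen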); conditions: Fluo4 calcium flux, DAMGO, at 1 µM; hits give high values
[7] = molecular target: Short transient receptor potential channel 4 (Mus musculus) (UniProt Q9QUQ5); assay: mouse TRPC4 channel activators, dose response, cell-based, HEK293 TRPC4/mu-opioid, Fluo-4 calcium (AID 434937;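 active = primary screen activator hit with a dose response curve and TRPC4 channel activation at any tested dose; inactive = no activation, no dose response, or not a primary hit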)
[8] = molecular target: Short transient receptor potential channel 4 (Mus musculus) (UniProt Q9QUQ5); assay: TRPC4 positive allosteric modulators, dose response, cell-based, HEK293 TRPC4/mu-opioid, Fluo-4 calcium, EC20 DAMGO (AID 434941;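 active = earlier screen potentiator hit that boosts the TRPC4 ion channel at some dose, with a dose response; inactive = no potentiation, no dose response, or not a prior hit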;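 also: calcium entry triggered by an EC20 dose of DAMGO at the co-expressed mu-opioid receptor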)
[9] = molecular target: Short transient receptor potential channel 4 (Mus musculus) (UniProt Q9QUQ5); assay: mouse TRPC4 channel inhibitors, dose response, cell-based, HEK293 TRPC4/mu-opioid, Fluo-4 calcium (AID 434942;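 active = primary screen inhibitor hit that blocks the TRPC4 channel at some tested dose, yielding a dose curve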)
[10] = molecular target: Short transient receptor potential channel 6 (Mus musculus) (UniProt Q61143); assay: inhibition of mouse TRPC6 channel, confirmation, selectivity assay for TRPC4 inhibitor project, cell-based, HEK293, membrane potential dye, duplicate (AID 434948;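 active = active in primary screen and both duplicates, each dropping signal beyond three positive-control SD with fluorescence still positive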); conditions: HEK293 TRPC6, membrane potential dye fluorescence, at 10 µM, stimulated with maximal-effect acetylcholine; hits give high values
Chain of Short transient receptor potential channel 6 (Mus musculus) (Q61143 whole entry, looked up): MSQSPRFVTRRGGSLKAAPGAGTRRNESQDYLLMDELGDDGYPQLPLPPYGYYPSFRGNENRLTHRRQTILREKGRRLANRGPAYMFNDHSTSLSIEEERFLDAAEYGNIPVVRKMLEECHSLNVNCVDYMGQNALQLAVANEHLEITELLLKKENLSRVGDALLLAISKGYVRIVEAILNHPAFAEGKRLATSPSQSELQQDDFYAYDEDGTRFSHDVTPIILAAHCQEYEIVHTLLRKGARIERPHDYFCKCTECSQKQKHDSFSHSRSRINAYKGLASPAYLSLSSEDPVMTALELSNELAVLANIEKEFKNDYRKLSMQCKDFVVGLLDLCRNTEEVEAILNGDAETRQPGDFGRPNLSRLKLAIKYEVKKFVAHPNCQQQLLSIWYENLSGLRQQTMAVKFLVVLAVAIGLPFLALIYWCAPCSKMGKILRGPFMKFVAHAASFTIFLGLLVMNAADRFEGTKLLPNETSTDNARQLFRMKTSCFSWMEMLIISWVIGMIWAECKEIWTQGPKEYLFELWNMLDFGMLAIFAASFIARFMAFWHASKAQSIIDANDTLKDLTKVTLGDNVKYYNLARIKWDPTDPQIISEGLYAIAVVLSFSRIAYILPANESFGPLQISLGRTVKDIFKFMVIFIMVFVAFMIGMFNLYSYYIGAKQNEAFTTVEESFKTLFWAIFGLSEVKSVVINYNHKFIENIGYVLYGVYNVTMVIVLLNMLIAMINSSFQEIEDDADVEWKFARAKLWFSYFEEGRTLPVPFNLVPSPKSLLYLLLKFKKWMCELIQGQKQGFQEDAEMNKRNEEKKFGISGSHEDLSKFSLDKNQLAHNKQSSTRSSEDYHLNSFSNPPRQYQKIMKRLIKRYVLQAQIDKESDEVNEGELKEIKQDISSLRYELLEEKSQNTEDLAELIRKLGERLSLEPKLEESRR

[11] = molecular target: Short transient receptor potential channel 6 (Mus musculus) (UniProt Q61143); assay: activation of mouse TRPC6 channel, confirmation, selectivity assay for TRPC4 activator project, cell-based, HEK293, membrane potential dye, duplicate (AID 434950;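 active = membrane potential signal rise above negative control mean plus 3 SD in both duplicates, also active in the earlier TRPC4 screen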;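 as to activation: 0% = buffer only wells and 100% = acetylcholine maximal-effect wells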); conditions: HEK293 TRPC6, membrane potential fluorescence, at 10 µM; hits give high values
[12] = molecular target: Short transient receptor potential channel 6 (Mus musculus) (UniProt Q61143); assay: TRPC6 potentiation by TRPC4 potentiator hits, confirmation, selectivity assay for TRPC4 potentiator project, HEK293 cells, membrane potential dye, duplicate (AID 434952); conditions: HEK293 TRPC6, membrane potential dye fluorescence, at 10 µM, maximal acetylcholine added after compound; hits give high values
[13] = molecular target: Short transient receptor potential channel 4 (Mus musculus) (UniProt Q9QUQ5); assay: calcium flux activators in TRPC4/5HT1a cells, counter-screen for TRPC4 activator project, cell-based, second counter screen, HEK293 TRPC4/5HT1a, Fluo-4 (AID 434977;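 active = calcium signal rise above buffer-control mean plus 5 SD in both duplicates, and also a hit in the primary screen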); conditions: Fluo-4 calcium flux, at 10 µM; hits give high values
[14] = calcium flux inhibitors in TRPC4/5HT1a cells, confirmation, counter-screen for TRPC4 inhibitor project, cell-based, second counter screen, HEK293 TRPC4/5HT1a, Fluo-4 (AID 434978;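 active = primary screen active whose calcium signal fell more than 3 SD beyond the full-serotonin control mean in both duplicate plates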;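 also: serotonin given first at submaximal then at maximal dose after compound preincubation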); conditions: Fluo-4 calcium flux, at 10 µM, serotonin added to trigger calcium flux; hits give high values
[15] = tested on: TRPC4 (mouse), co-expressed with 5HT1a in HEK293; assay: calcium flux potentiators in TRPC4/5HT1a cells, confirmation, counter-screen for TRPC4 potentiator project, cell-based, second counter screen, HEK293 TRPC4/5HT1a, Fluo-4 (AID 434979;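 active = signal rise over 3 SD above mean of control wells given weak agonist, in both repeats and first screen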); conditions: Fluo-4 calcium flux, at 10 µM, serotonin added at its EC20 dose; hits give high values
[16] = calcium flux activation in mu-opioid HEK293 cells, confirmation, counter-screen for TRPC4 activator project, cell-based, HEK293 mu-opioid receptor line (AID 449723;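 active = hit in primary screen, with calcium signal over 5 SD above buffer well mean in both duplicates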;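 also: counter screen cells carry the mu-opioid receptor alone and lack TRPC4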); conditions: Fluo-4 calcium fluorescence, at 10 µM; hits give high values
[17] = calcium flux enhancement in mu-opioid HEK293 cells, confirmation, counter-screen for TRPC4 allosteric potentiator project, cell-based, HEK293 mu-opioid receptor line (AID 449724;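 active = calcium signal rise more than 3 SD above the low-dose agonist control mean, in both duplicate plates and the primary screen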); conditions: Fluo-4 calcium flux, at 10 µM, compound added before EC20 DAMGO stimulus; hits give high values

CN1CCN(S(=O)(=O)c2ccc(Br)c3ccccc23)CC1
inactive: outcome [1] | outcome [2] | outcome [3] | outcome [4] | outcome [5] | outcome [6] | outcome [7] | outcome [8] | outcome [9] | outcome [10] | outcome [11] | outcome [12] | outcome [13] | outcome [14] | outcome [16] | outcome [17]
active: potentiation [15] 26.5%

O=C(COC(=O)c1cc2c(s1)CCCCC2)NC1CCS(=O)(=O)C1 (stereo not given)
inactive: outcome [1] | outcome [2] | outcome [3] | outcome [4] | outcome [5] | outcome [6] | outcome [7] | outcome [8] | outcome [9] | outcome [10] | outcome [11] | outcome [12] | outcome [13] | outcome [14] | outcome [15] | outcome [16] | outcome [17]

CCN1CCN(c2ccc(S(=O)(=O)N3CCCCC3)cc2NC(=O)COc2cc(C)ccc2Cl)CC1
active: potentiation [4] 16% | potentiation [15] 17.8%
inactive: outcome [1] | outcome [2] | outcome [3] | outcome [5] | outcome [6] | outcome [7] | outcome [8] | outcome [9] | outcome [10] | outcome [11] | outcome [12] | outcome [13] | outcome [14] | outcome [16] | outcome [17]

CCCC(=O)Nc1c(-c2ccccc2)c(=O)c(C)nn1-c1ccc(Cl)cc1
inactive: outcome [1] | outcome [2] | outcome [3] | outcome [4] | outcome [5] | outcome [6] | outcome [7] | outcome [8] | outcome [9] | outcome [10] | outcome [12] | outcome [13] | outcome [14] | outcome [15] | outcome [16] | outcome [17]
active: activation [11] 33.5%

NC(N)=NN=C1CCC(c2ccccc2)CC1 (stereo not given)
inactive: outcome [1] | outcome [2] | outcome [3] | outcome [4] | outcome [5] | outcome [6] | outcome [7] | outcome [8] | outcome [9] | outcome [10] | outcome [11] | outcome [12] | outcome [13] | outcome [14] | outcome [15] | outcome [16] | outcome [17]

Cc1c(C(=O)NCCc2ccccc2)oc2ccccc12
active: potentiation [4] 61% | potentiation [15] 45.7%
inactive: outcome [1] | outcome [2] | outcome [3] | outcome [5] | outcome [6] | outcome [7] | outcome [8] | outcome [9] | outcome [10] | outcome [11] | outcome [12] | outcome [13] | outcome [14] | outcome [16] | outcome [17]

CN(CC(=O)Nc1ccc(F)cc1)C(=O)COC(=O)c1ccccc1
active: potentiation [3] 27% | potentiation [4] 25% | potentiation [15] 23.8%
inactive: outcome [1] | outcome [2] | outcome [5] | outcome [6] | outcome [7] | outcome [8] | outcome [9] | outcome [10] | outcome [11] | outcome [12] | outcome [13] | outcome [14] | outcome [16] | outcome [17]

Cc1ccc(C)c(OCCCCN2CCNCC2)c1C
active: potentiation [4] 9% | potentiation [15] 29.4%
inactive: outcome [1] | outcome [2] | outcome [3] | outcome [5] | outcome [6] | outcome [7] | outcome [8] | outcome [9] | outcome [10] | outcome [11] | outcome [12] | outcome [13] | outcome [14] | outcome [16] | outcome [17]

CCc1ccc(OCC(=O)NC2CCCCC2)c(Br)c1
inactive: outcome [1] | outcome [2] | outcome [3] | outcome [5] | outcome [6] | outcome [7] | outcome [8] | outcome [9] | outcome [10] | outcome [11] | outcome [12] | outcome [13] | outcome [14] | outcome [16] | outcome [17]
active: potentiation [4] 46% | potentiation [15] 135%

CN1CCCN(Cc2cccc3ccccc23)CC1
active: potentiation [3] 34% | potentiation [15] 28.3%
inactive: outcome [1] | outcome [2] | outcome [4] | outcome [5] | outcome [6] | outcome [7] | outcome [8] | outcome [9] | outcome [10] | outcome [11] | outcome [12] | outcome [13] | outcome [14] | outcome [16] | outcome [17]

Cc1c(CCOC(=O)c2ccccc2)sc[n+]1CC(=O)c1ccc(Br)cc1
inactive: outcome [1] | outcome [2] | outcome [3] | outcome [4] | outcome [5] | outcome [6] | outcome [7] | outcome [8] | outcome [9] | outcome [10] | outcome [11] | outcome [12] | outcome [13] | outcome [14] | outcome [15] | outcome [16] | outcome [17]

Cc1cc2oc(C(=O)N(Cc3ccco3)C3CCS(=O)(=O)C3)cc(=O)c2cc1Cl (stereo not given)
inactive: outcome [1] | outcome [2] | outcome [3] | outcome [5] | outcome [6] | outcome [7] | outcome [8] | outcome [9] | outcome [10] | outcome [11] | outcome [12] | outcome [13] | outcome [14] | outcome [16] | outcome [17]
active: potentiation [4] 66% | potentiation [15] 70.9%

CCOC(=O)C1=C(C)N(c2ccccc2)C(=O)NC1c1cccc([N+](=O)[O-])c1 (stereo not given)
inactive: outcome [1] | outcome [2] | outcome [3] | outcome [4] | outcome [5] | outcome [6] | outcome [7] | outcome [8] | outcome [9] | outcome [10] | outcome [11] | outcome [12] | outcome [13] | outcome [14] | outcome [16] | outcome [17]
active: potentiation [15] 9.17%

COc1ccc(-n2cc(CNCc3cnc4ccccn34)c(-c3cccc(F)c3)n2)cc1
inactive: outcome [1] | outcome [2] | outcome [3] | outcome [4] | outcome [5] | outcome [6] | outcome [7] | outcome [8] | outcome [9] | outcome [10] | outcome [11] | outcome [12] | outcome [13] | outcome [14] | outcome [15] | outcome [16] | outcome [17]

COC(=O)c1ccc(/C=N/N2CCN(Cc3ccc(C)cc3C)CC2)cc1
active: potentiation [3] 6% | potentiation [4] 22% | potentiation [15] 28.6%
inactive: outcome [1] | outcome [2] | outcome [5] | outcome [6] | outcome [7] | outcome [8] | outcome [9] | outcome [10] | outcome [11] | outcome [12] | outcome [13] | outcome [14] | outcome [16] | outcome [17]
